Laboratory results from the antibiotic and cytotoxicity screens of Wong et al. (2023).
About 3,300 (8.5%) of roughly 39,000 compounds were called active. The sample as a whole holds a higher share of actives than the screen did.

tested on: HepG2; assay: cytotoxicity call (relative viability < 0.9); conditions: 10 µM

| Structure (SMILES) | cytotoxicity call |
| --- | --- |
| C[C@@H]1CCCCO[C@H](CN(C)Cc2ccc(Cl)c(Cl)c2)[C@H](C)CN([C@H](C)CO)C(=O)c2cc(NC(=O)CCC(F)(F)F)ccc2O1 | active |
| C[C@@H]1CN([C@H](C)CO)C(=O)c2cc(NC(=O)Cc3ccccc3)ccc2O[C@H]1CN(C)Cc1ccc(C(F)(F)F)cc1 | inactive |
| C[C@@H]1CCCCO[C@H](CN(C)C(=O)Nc2ccc(F)cc2)[C@H](C)CN([C@@H](C)CO)C(=O)c2cc(NC(=O)Nc3ccc4c(c3)OCO4)ccc2O1 | inactive |
| Cc1cccc(Oc2ccc(NC(=O)C3CCC(C)CC3)cc2)c1 (centres undefined) | inactive |
| COc1ccc(S(=O)(=O)Nc2ccc3c(c2)C(=O)N([C@@H](C)CO)C[C@H](C)[C@H](CN(C)CC2CCCCC2)OCCCC[C@@H](C)O3)cc1 | inactive |
| Cc1nnc(SCC2=C(C(=O)O)N3C(=O)[C@@H](N)[C@H]3SC2)s1 | inactive |
| C[C@@H]1CN([C@H](C)CO)C(=O)c2cc(NC(=O)CCC(F)(F)F)ccc2O[C@@H]1CN(C)C(=O)Nc1ccc(C(F)(F)F)cc1 | inactive |
| C[C@H](CO)N1C[C@H](C)[C@H](CN(C)S(=O)(=O)c2ccc(F)cc2)OCCCC[C@H](C)Oc2ccc(NS(=O)(=O)c3ccc(Cl)cc3)cc2C1=O | inactive |
| CC(CCC(=O)O)C1CCC2C3C(O)CC4CC(O)CCC4(C)C3CC(O)C12C (centres undefined) | inactive |
| COc1ccc(S(=O)(=O)N(C)C[C@H]2OCCCC[C@H](C)Oc3ccc(NC(=O)Nc4ccc(C(F)(F)F)cc4)cc3C(=O)N([C@H](C)CO)C[C@@H]2C)cc1 | active |
| C[C@H](CO)N1C[C@H](C)[C@@H](CN(C)S(=O)(=O)c2cn(C)cn2)Oc2ccc(NC(=O)Nc3ccccc3)cc2CC1=O | inactive |
| C[C@H]1CN([C@@H](C)CO)C(=O)c2cc(NC(=O)C3CC3)ccc2O[C@H]1CN(C)Cc1ccc(-c2ccccc2)cc1 | inactive |
| Cc1cc(C(=O)Nc2cccc3c2O[C@H](CN(C)S(=O)(=O)c2c(C)noc2C)[C@H](C)CN([C@H](C)CO)C3=O)n(C)n1 | inactive |
| CC(C)NCC(O)COc1cccc2[nH]ccc12 (centres undefined) | inactive |
| C[C@H](CO)N1C[C@H](C)[C@H](CN(C)C(=O)Nc2cccc3ccccc23)Oc2ccc(NC(=O)C3CCCCC3)cc2C1=O | inactive |
| C[C@@H]1CCCCO[C@@H](CN(C)S(=O)(=O)c2ccc(F)cc2)[C@@H](C)CN([C@H](C)CO)C(=O)c2cc(NC(=O)Nc3ccc4c(c3)OCO4)ccc2O1 | inactive |
| COc1ccc(-c2oc3cc(O[C@H]4O[C@H](CO)[C@@H](O)[C@H](O)[C@H]4O)c(OC)c(O)c3c(=O)c2OC)cc1O | inactive |
| COC[C@H](NC(=O)c1cnc(C)s1)C(=O)N[C@@H](COC)C(=O)N[C@@H](Cc1ccccc1)C(=O)[C@@]1(C)CO1 | active |
| Cc1ccc(S(=O)(=O)Nc2ccc3c(c2)C(=O)N([C@H](C)CO)C[C@H](C)[C@@H](CN(C)C(=O)c2ccccc2)OCCCC[C@H](C)O3)cc1 | inactive |
| COc1ccc(NC(=O)N2CCCCN3[C@H](CN(C)C(C)=O)[C@H](c4ccc(C#Cc5ccccc5)cc4)[C@@H]3C2)cc1 | active |
| CC(C)NC(=O)Nc1cccc2c1O[C@@H](CN(C)Cc1ccc(C(=O)O)cc1)[C@H](C)CN([C@H](C)CO)C2=O | inactive |
| C[C@H](CO)N1C[C@H](C)[C@@H](CN(C)CC2CCCCC2)Oc2ccc(NC(=O)CCN3CCOCC3)cc2CC1=O | inactive |

| Structure (SMILES) | cytotoxicity call |
| --- | --- |
| CC(C)NC(=O)N(C)C[C@@H]1OCc2cnnn2CCCC(=O)N([C@H](C)CO)C[C@H]1C | inactive |
| CC(CC(=O)C1OC1(C)C)C1C(=O)CC2(C)C3=CCC4C(C)(C)C(OC5OCC(O)C(O)C5O)CCC45CC35C(O)CC12C (centres undefined) | active |
| CN1C(=O)c2cc(NC(=O)c3ccc(C(F)(F)F)cc3)ccc2OC[C@H]2O[C@H](CC(=O)NC3Cc4ccccc4C3)CC[C@H]21 | active |
| Cc1ccc(S(=O)(=O)Nc2ccc3c(c2)C(=O)N([C@H](C)CO)C[C@@H](C)[C@H](CN(C)Cc2ccc(C(F)(F)F)cc2)OCCCC[C@@H](C)O3)cc1 | active |
| C[C@@H]1CN([C@H](C)CO)C(=O)c2cc(NC(=O)C3CCCCC3)ccc2O[C@@H](C)CCCCO[C@H]1CN(C)Cc1ccc(C(F)(F)F)cc1 | inactive |
| CCCCCCCCCCCCCCCC(=O)CCO | inactive |
| C[C@@H]1CN([C@@H](C)CO)C(=O)c2cc(NC(=O)Nc3ccc(F)cc3)ccc2O[C@@H](C)CCCCO[C@H]1CN(C)S(=O)(=O)c1ccccc1 | inactive |
| COc1ccc(S(=O)(=O)Nc2ccc3c(c2)CC(=O)N([C@H](C)CO)C[C@H](C)[C@@H](CN(C)C)O3)cc1 | inactive |
| CC[C@H]1OC(=O)[C@H](C)[C@@H](O[C@H]2C[C@@](C)(OC)[C@@H](O)[C@H](C)O2)[C@@H](C)[C@@H](O[C@H]2O[C@H](C)C[C@H](N(C)C)[C@H]2O)[C@](C)(O)C[C@@H](C)C(=O)[C@H](C)[C@@H](O)[C@]1(C)O | inactive |
| COc1ccc(CN(C)C[C@@H]2OCCCC[C@H](C)Oc3ccc(NC(=O)Nc4ccccc4)cc3C(=O)N([C@@H](C)CO)C[C@H]2C)cc1 | inactive |
| COc1ccc(NC(=O)N2C[C@H](O)COC[C@@H]3O[C@@H](CC(=O)NC4Cc5ccccc5C4)CC[C@H]32)cc1 | inactive |
| Nc1cc(-c2ccccc2)ccc1O | inactive |
| C[C@@H]1CN([C@H](C)CO)S(=O)(=O)c2ccc(Br)cc2O[C@H]1CN(C)C(=O)Nc1ccccc1 | inactive |
| C[C@@H]1CN([C@@H](C)CO)S(=O)(=O)c2ccc(C3=CCCC3)cc2O[C@@H]1CN(C)C(=O)c1cnccn1 | inactive |
| C[C@@H]1CN([C@H](C)CO)S(=O)(=O)c2ccc(C#Cc3cccnc3)cc2O[C@@H]1CN(C)C(=O)CN(C)C | inactive |
| COc1ccc(S(=O)(=O)Nc2ccc3c(c2)CC(=O)N([C@H](C)CO)C[C@H](C)[C@H](CN(C)Cc2ccc(Cl)c(Cl)c2)O3)cc1 | active |
| O=C(CN1CCOCC1)N[C@H]1CC[C@@H](CCn2cc(C3CC3)nn2)O[C@H]1CO | active |
| C[C@@H]1CN([C@@H](C)CO)C(=O)CCCn2nncc2CO[C@H]1CN(C)S(=O)(=O)c1ccc(C#N)cc1 | inactive |
| CCC1OC(=O)C(C)C(OC2CC(C)(OC)C(O)C(C)O2)C(C)C(OC2OC(C)CC(N(C)C)C2O)C(C)(O)CC(C)CN(C)C(C)C(O)C1(C)O (centres undefined) | inactive |
| C[C@@H]1CN([C@@H](C)CO)C(=O)Cc2cc(NC(=O)c3ccncc3)ccc2O[C@@H]1CN(C)S(=O)(=O)c1cn(C)cn1 | inactive |
| C[C@@H]1CN([C@H](C)CO)C(=O)c2cc(Br)cnc2O[C@@H]1CN(C)C(=O)Nc1ccc(F)cc1 | inactive |
| C[C@@H]1CCCCO[C@H](CN(C)C(=O)Nc2ccccc2)[C@@H](C)CN([C@H](C)CO)C(=O)c2cc(NS(=O)(=O)c3ccc(Cl)cc3)ccc2O1 | inactive |
